Screening results as filed in PubChem.
Compounds with a hit are over-represented: about 4.7% of the library has one in this group of screens.
KLK7 zymogen act = proKLK7 (human) activation, primary screen. P49862. purified proKLK7, EDANS-DABCYL substrate fluorescence; 100% is mature enzyme control, 0% vehicle. activation, % at 7 µM. actives 0.9% (n = 370,000). AID 652039;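 active means activation above the mean of all tested compounds plus 3 SD, computed per campaign excluding outliers beyond control limits, cut at about 13% in these data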
ADAM17 inh = inhibits human ADAM17 | P78536 | recombinant ADAM17, EDANS/DABCYL FRET peptide cleavage | inhibition, % at 6.95 µM | actives 0.83% (n = 370,000);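 active means inhibition above the mean of compounds lying between control limits plus 3 SD, set per campaign, cut at about 8.5% in these data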
ADAM10 inh = inhibits human ADAM10; recombinant ADAM10, EDANS/DABCYL FRET peptide cleavage, 3 h; inhibition, % at 7 µM; actives 0.62% (n = 370,000); AID 720582;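 active means inhibition above a per-campaign cutoff equal to the mean of compounds falling between control-based bounds plus 3 SD, cut at about 20% in these data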
MPTP block = permeability transition pore inhibition; isolated mouse mitochondria, Ca2+ swelling absorbance, 30 min; inhibition, % at 10 µM; actives 1.4% (n = 360,000); AID 602449;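 active means inhibition of 50% or more, scaled per plate between neutral and stimulator controls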
Pemphigus Ab inh = human desmoglein-3 autoantibody binding inhibition. P32926. DSG3-coupled beads, scFv-anti-DSG3-GFP binding, flow cytometry; stronger effect = lower value. AID 588358. binding (percent of control), % at 10 µM. actives 0.48% (n = 310,000);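 active means binding more than 3 SD below its plate's average and above zero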;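 further: hits lower antibody fragment binding to DSG3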
Target sequence (P32926 whole entry, looked up, the tested form may be a part): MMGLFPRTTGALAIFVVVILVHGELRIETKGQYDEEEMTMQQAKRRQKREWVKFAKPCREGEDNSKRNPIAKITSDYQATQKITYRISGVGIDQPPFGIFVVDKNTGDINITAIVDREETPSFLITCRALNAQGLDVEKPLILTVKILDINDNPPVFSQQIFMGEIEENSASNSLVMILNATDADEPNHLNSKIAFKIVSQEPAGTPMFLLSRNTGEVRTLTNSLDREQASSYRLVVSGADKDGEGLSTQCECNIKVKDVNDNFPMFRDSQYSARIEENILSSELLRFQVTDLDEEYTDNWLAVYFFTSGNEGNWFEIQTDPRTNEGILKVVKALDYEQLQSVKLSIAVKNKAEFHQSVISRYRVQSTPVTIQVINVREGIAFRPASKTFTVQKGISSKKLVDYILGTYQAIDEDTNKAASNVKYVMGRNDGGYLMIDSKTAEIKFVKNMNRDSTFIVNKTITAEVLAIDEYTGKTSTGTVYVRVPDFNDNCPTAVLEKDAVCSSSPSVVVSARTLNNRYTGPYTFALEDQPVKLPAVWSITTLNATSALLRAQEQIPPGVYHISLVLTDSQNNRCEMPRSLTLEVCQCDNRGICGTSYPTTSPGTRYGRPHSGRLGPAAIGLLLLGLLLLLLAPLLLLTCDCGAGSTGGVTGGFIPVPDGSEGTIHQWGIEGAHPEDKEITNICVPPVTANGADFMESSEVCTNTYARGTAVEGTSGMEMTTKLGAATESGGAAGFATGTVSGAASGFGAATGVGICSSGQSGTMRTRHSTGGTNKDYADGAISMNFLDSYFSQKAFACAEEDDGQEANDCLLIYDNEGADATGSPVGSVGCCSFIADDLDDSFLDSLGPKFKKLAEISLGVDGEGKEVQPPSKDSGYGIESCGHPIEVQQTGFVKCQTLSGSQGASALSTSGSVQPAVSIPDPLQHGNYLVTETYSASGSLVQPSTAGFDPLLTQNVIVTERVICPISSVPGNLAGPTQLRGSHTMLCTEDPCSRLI
rCAG binder-1 = binds r(CAG) RNA repeats | r(CAG) RNA repeat, TO-PRO-1 dye displacement fluorescence | inhibition, % at 3 µM | actives 1.3% (n = 370,000) | AID 651821;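 active means inhibition above the plate cutoff, the mean of all test compounds on that plate plus 3 SD, cut at about 35% in these data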;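 further: higher means more dye released from RNA so lower well fluorescence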
MPTP counter = mitochondrial membrane potential, counter-screen. AID 624504. isolated mitochondria, Rhodamine 123 fluorescence. shares compounds with MPTP block. inhibition, % at 10 µM. actives 78% (n = 5,000); in the data active means inhibition above about 22%
MPTP abs DR = dose response confirmation of mitochondrial permeability transition pore inhibitors. isolated mitochondria swelling, absorbance. actives 58% (n = 780). IC50, µM. shares compounds with MPTP block; in the data active means IC50 below about 20 µM
MPTP counter DR = MPTP inhibitor counter-screen activity, dose response | AID 651564 | isolated mitochondria counterscreen, fluorescence read-out | IC50, µM | shares compounds with MPTP block | actives 49% (n = 780); in the data active means IC50 below about 80 µM
rCAG bind conf = r(CAG) RNA repeat binding, confirmation. AID 652065. shares compounds with rCAG binder-1. actives 70% (n = 4,300). TO-PRO-1 dye displacement fluorescence. inhibition, % at 3 µM;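 active means inhibition above a per-plate cutoff, the mean inhibition of sample wells plus 3 SD, cut at about 35% in these data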;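 further: loss of TO-PRO-1 fluorescence as compound displaces dye from 1x1 AA loop RNA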
dCAG dye counter = DNA CAG dye complex inhibition counter-screen. shares compounds with rCAG binder-1. d(CAG) DNA oligo TO-PRO-1 dye displacement, fluorescence. inhibition, % at 3 µM. actives 94% (n = 4,300). AID 652068;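 active means inhibition above its plate's cutoff, the mean test-well inhibition plus 3 SD, cut at about 4.8% in these data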;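 further: hits displace the dye from DNA and so lower well fluorescence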
DNA CAG DR = counter-screen for rCAG binders: inhibitors of DNA CAG TO-PRO-1 complex; shares compounds with rCAG binder-1; DNA CAG/GTC duplex TO-PRO-1 dye displacement fluorescence; AID 686960; actives 20% (n = 250); IC50, µM; in the data active means IC50 below about 10 µM
dCAG TOPRO ctr = counter-screen for rCAG binders: DNA CAG TO-PRO-1 complex inhibitors, late stage. shares compounds with rCAG binder-1. d(CAG) DNA duplex TO-PRO-1 dye displacement, fluorescence. IC50, µM. actives 80% (n = 30). AID 720649
rCAG binder-2 = molecules binding r(CAG) RNA repeats, late stage dose response; shares compounds with rCAG binder-1; IC50, µM; AID 720651; r(CAG) RNA TO-PRO-1 dye displacement, fluorescence; actives 100% (n = 30)
Hits are given with their value; . = inactive; / = no result given. Unless noted, how the calls were made is not given here.

SMILES | KLK7 zymogen act | ADAM17 inh | ADAM10 inh | MPTP block | Pemphigus Ab inh | rCAG binder-1 | rCAG bind conf | dCAG dye counter | others
CCCCN1C(=O)/C(=C/c2ccc(N(C)C)cc2)C(=O)N(Cc2ccco2)C1=O | . | . | . | . | . | 54.4 | . | 10.1
CCOC(=O)[C@]12Cc3ccccc3[C@H]1N(CCC(=O)OC)C(=O)c1cc(OC)ccc12 | . | . | . | . | / | . | / | /
C=CCCC(NC(=O)OCc1ccccc1)P(=O)(Oc1ccccc1)Oc1ccccc1 (configuration not stated) | / | . | . | / | / | / | / | /
CCC1(CCC(C)C)C(=O)NC(=O)N(c2ccccc2)C1=O (configuration not stated) | . | . | . | . | / | . | / | /
O=C(N/N=C/c1c(O)n(C2CCCCC2)c(=S)[nH]c1=O)c1ccccc1O | . | . | . | . | . | 45 | 90 | 67
Cc1ccccc1C(O)(Cc1ccccc1)C1CN2CCC1CC2 (configuration not stated) | . | . | . | 61.8 | . | . | / | / | MPTP counter=.;MPTP abs DR=16.5;MPTP counter DR=.
CCCCN1C(=O)/C(=C/C=C/c2ccco2)C(=O)NC1=S | . | . | . | . | . | 76.3 | 65.9 | 26.2 | DNA CAG DR=3.06;dCAG TOPRO ctr=3.13;rCAG binder-2=1.4
COC(=O)C1=C(c2ccc(OC(F)(F)F)cc2)C[C@@H]2CC[C@H]1N2C(=O)N1CCc2cc(OC)c(OC)cc2C1 | . | . | . | / | / | . | / | /
Cn1cccc1/C=C1/C(=O)NC(=O)N(Cc2ccccc2)C1=O | . | . | . | . | . | 49.4 | . | .
O=C1NC(=O)N(Cc2ccco2)C(=O)/C1=C/c1cccn1CCOc1ccccc1Cl | . | . | . | . | . | 49.2 | . | 5.7
CCOc1ccc(/C=C2/C(=O)NC(=O)N(CCc3ccc(F)cc3)C2=O)cc1 | . | . | . | . | . | 35 | . | .
Cn1cccc1/C=C1\C(=O)NC(=O)N(Cc2ccccc2)C1=O | . | . | . | . | . | 40.3 | . | .
COC(=O)[C@@]1(O)c2c(oc3cccc(O)c3c2=O)C=C[C@H]1O | . | . | . | / | / | . | / | /
O=[N+]([O-])c1ccc(N2CCCC(C(F)(F)F)C2)c2ccncc12 (configuration not stated) | . | . | . | 76.8 | . | . | / | / | MPTP counter=89.6
C=CCN1C(=O)NC(=O)/C(=C/c2cccn2C)C1=O | . | . | . | . | . | . | / | /
Cn1cccc1/C=C1/C(=O)NC(=S)N(Cc2ccc(F)cc2)C1=O | . | . | . | . | 70.4 | 74.0 | 51.4 | 30.2
COc1ccc(CN2C(=O)NC(=O)/C(=C/c3ccoc3)C2=O)cc1 | . | . | . | . | . | 52.8 | 45.0 | 17.4
COc1cc(/C=C2\C(=O)NC(=O)N(CCc3ccc(F)cc3)C2=O)ccc1O | . | . | . | . | . | 43 | . | .
O=C1NCN(c2ccccc2)C12CCN(C(c1ccnc3ccccc13)c1nnnn1Cc1ccccc1)CC2 (configuration not stated) | . | . | . | . | / | . | / | /
COC(=O)C1C(c2ccc(I)cc2)CC2CCC1N2C (configuration not stated) | . | . | . | / | / | . | / | /
O=C(CF)N(O)c1ccc(C=Cc2ccccc2)cc1 | . | . | . | . | . | . | / | /
Cn1nc(-c2ccc(OCC(=O)N3CCN(Cc4ccccc4)CC3)cc2)c2ccccc2c1=O | . | . | . | 72.0 | . | . | / | / | MPTP counter=43.0
Cn1cccc1/C=C1/C(=O)NC(=O)N(Cc2ccc(F)cc2)C1=O | . | . | . | . | . | 40.6 | . | .
CCOCCCNC(=O)Cn1nc(-c2ccc(OC)c(OC)c2)ccc1=O | . | . | . | . | . | . | / | /
CC(Cc1ccc(O)cc1)NCC(O)c1ccc(O)c(O)c1 (configuration not stated) | . | . | . | . | . | . | / | /
SMILES | KLK7 zymogen act | ADAM17 inh | ADAM10 inh | MPTP block | Pemphigus Ab inh | rCAG binder-1 | rCAG bind conf | dCAG dye counter | others
N/C(=N\N=C/c1ccc(-c2ccc(O)c(C(=O)O)c2)o1)N[N+](=O)[O-] | . | . | . | . | . | 57.5 | 66.8 | 28.4
O=C1NC(=O)N(Cc2ccc(F)cc2)C(=O)/C1=C\C=C\c1ccco1 | . | . | . | . | . | 51.7 | . | 7.6
O=C1NC(=O)N(c2ccccc2)C(=O)/C1=C\c1ccc([N+](=O)[O-])s1 | . | . | . | / | . | 43 | 45 | 18
O=C(N/N=C/c1c(O)n(Cc2ccco2)c(=O)[nH]c1=O)c1ccccc1O | . | . | . | . | . | 58 | 66 | 27
Cc1cccc(CCNCc2cc3cccc(C)c3[nH]c2=O)c1 | . | . | . | 66.8 | . | . | / | / | MPTP counter=43.7
CC[C@@H]1C[C@H]2CC[C@H](O2)[C@H](C)C(=O)O[C@@H](C)C[C@@H]2CC[C@@H](O2)[C@@H](C)C(=O)O[C@H](C)C[C@H]2CC[C@H](O2)[C@H](C)C(=O)O[C@@H](C)C[C@@H]2CC[C@@H](O2)[C@@H](C)C(=O)O1 | . | . | . | / | / | . | / | /
COc1ccccc1N1CCN(CCc2c[nH]c3cc4c(cc23)OCO4)CC1 | . | . | . | . | . | . | / | /
Cc1ccc(N2C(=O)NC(=O)/C(=C/C=C/c3ccco3)C2=O)cc1 | . | . | . | . | . | . | / | /
Cc1cc2c(C(C)C)c(O)c(O)c(C=O)c2c(O)c1-c1c(C)cc2c(C(C)C)c(O)c(O)c(C=O)c2c1O | . | 12.2 | 41.1 | 84.8 | / | 97.2 | 94.4 | 80.9 | MPTP counter=.
CCc1ccc(N2C(=O)NC(=O)/C(=C\C=C\c3ccco3)C2=O)cc1 | . | . | . | . | . | 45 | . | 9.3
CCCCn1nnnc1C(CCc1ccccc1)N1CCC2(CC1)C(=O)NCN2c1ccccc1 (configuration not stated) | . | . | . | . | / | . | / | /
Cc1cc(OCC(=O)NC(Cc2ccc(Cl)cc2)C(=O)O)c2c3c(c(=O)oc2c1)CCCC3 (configuration not stated) | . | . | . | . | . | 63 | 66 | 27
COC(=O)C1=C(c2ccc(OC)c(OC)c2)C[C@@H]2CC[C@H]1N2C(=O)NCCOc1ccccc1Cl | . | . | . | . | . | . | / | /
